Compound activity (PubChem BioAssay)
Shown are actives, neighbours in structure and some others; about 1.9% of the full set was active somewhere.
PME-1 inh: PME-1 (human) inhibition | Q9Y570 | 320,000 compounds, 0.53% hits | recombinant PME-1, FP-Rh probe fluorescence polarization | inhibition, % at 5.9 µM;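 active means inhibition above the campaign mean of all compounds plus 3 SD, cut at about 26% in these data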;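 further: competitive labeling of PME-1 active site by serine hydrolase directed probe; inhibitors block probe labeling so polarization falls and inhibition rises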
Target sequence (Q9Y570 whole entry, looked up): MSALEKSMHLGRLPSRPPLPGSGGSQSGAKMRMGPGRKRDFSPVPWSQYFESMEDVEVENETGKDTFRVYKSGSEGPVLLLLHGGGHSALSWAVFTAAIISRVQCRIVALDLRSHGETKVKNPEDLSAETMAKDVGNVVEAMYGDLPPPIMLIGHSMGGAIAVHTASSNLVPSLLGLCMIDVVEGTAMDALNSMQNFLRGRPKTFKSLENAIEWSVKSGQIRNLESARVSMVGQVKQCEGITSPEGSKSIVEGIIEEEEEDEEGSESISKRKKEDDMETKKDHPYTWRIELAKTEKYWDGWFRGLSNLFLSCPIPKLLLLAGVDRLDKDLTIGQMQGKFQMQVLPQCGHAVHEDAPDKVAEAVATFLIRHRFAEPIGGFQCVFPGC
LYPLA2 inh: blocks human lysophospholipase 2, a PME1 counter-screen | O95372 | recombinant LYPLA2, FP-Rh probe fluorescence polarization | inhibition, % at 5.9 µM | 320,000 compounds, 0.38% hits;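 active means inhibition above the screen-wide mean plus 3 SD, limit set per campaign, cut at about 26% in these data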
Fam108B counter: Fam108B inhibition, counter-screen for RBBP9 inhibitors | recombinant Fam108B, FP-Rh probe fluorescence polarization | inhibition, % at 9.51 µM | 300,000 compounds, 0.33% hits | AID 1947;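 active means inhibition above the screen mean inhibition plus 3 SD, computed separately per campaign, cut at about 18% in these data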;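 further: inhibitors lower polarization as less probe binds the enzyme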
LYPLA1 counter: blocks human lysophospholipase 1, a PME1 counter-screen. O75608. recombinant LYPLA1, FP-Rh probe fluorescence polarization. inhibition, % at 5.9 µM. 320,000 compounds, 0.16% hits. AID 2174;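 active means inhibition above the mean of all tested compounds plus 3 SD, set per campaign, cut at about 14% in these data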;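 further: inhibitors block serine hydrolase probe labeling of LYPLA1 so polarization falls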
PREPL inhibitor: inhibits the human prolyl oligopeptidase-like enzyme. 320,000 compounds, 0.68% hits. recombinant PREPL, fluorescence polarization activity-based probe. AID 2751. Q4J6C6. inhibition, % at 5.96 µM; in the data active means inhibition above about 43%
GSTO1 counter: blocks human GSTO1 in RBBP9 counter-screen | P78417 | recombinant GSTO1, activity-based probe fluorescence polarization | inhibition, % at 5.96 µM | 300,000 compounds, 1.1% hits | AID 1974;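 active means inhibition above the campaign mean inhibition plus 3 SD, cut at about 35% in these data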
Target sequence (P78417 whole entry, looked up): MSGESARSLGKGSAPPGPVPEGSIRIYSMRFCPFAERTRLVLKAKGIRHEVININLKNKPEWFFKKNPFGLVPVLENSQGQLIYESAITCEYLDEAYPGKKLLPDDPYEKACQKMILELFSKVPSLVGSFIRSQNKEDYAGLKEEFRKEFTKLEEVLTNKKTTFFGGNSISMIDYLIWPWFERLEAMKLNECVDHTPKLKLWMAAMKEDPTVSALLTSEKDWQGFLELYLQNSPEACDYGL
Fam108b inh conf: confirmation of mouse Fam108b serine hydrolase inhibitors. inhibition, % at 9.51 µM. 930 compounds, 44% hits. shares compounds with Fam108B counter. recombinant Fam108b, FP-Rh probe fluorescence polarization;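 active means inhibition above a limit from the primary screen, the mean over all compounds plus 3 SD, cut at about 19% in these data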;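 further: inhibitors free the probe so polarization falls as inhibition rises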
Fam108b inh: inhibits mouse Fam108b in gel-based ABPP; AID 588649; inhibition, % at 20 µM; 260 compounds, 44% hits; recombinant Fam108b, fluorophosphonate probe; shares compounds with Fam108B counter; in the data active means inhibition above about 40%
GSTO1 confirm: confirmation of human GSTO1 inhibitors. shares compounds with GSTO1 counter. 2,400 compounds, 54% hits. recombinant GSTO1, probe fluorescence polarization. inhibition, % at 5.96 µM;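 active means inhibition above the primary screen's cutoff, its mean inhibition plus 3 SD, cut at about 35% in these data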;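 further: loss of polarization as inhibitors block binding of rhodamine sulfonate ester activity probe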
LYPLA1 confirm: LYPLA1 (human) inhibition, confirmation counter-screen | AID 2233 | inhibition, % at 5.9 µM | 480 compounds, 69% hits | recombinant LYPLA1, FP-Rh probe fluorescence polarization | shares compounds with LYPLA1 counter;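 active means mean inhibition across replicates above the hit cutoff set in the primary screen, cut at about 15% in these data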;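 further: loss of FP-Rh probe labeling of LYPLA1 seen as lower polarization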
LYPLA2 confirm: LYPLA2 (human) inhibition, confirmation counter-screen; recombinant LYPLA2, FP-Rh probe fluorescence polarization; AID 2232; inhibition, % at 5.9 µM; 1,100 compounds, 72% hits; shares compounds with LYPLA2 inh;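 active means mean inhibition across replicates above the hit cutoff set in the primary screen, cut at about 26% in these data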;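 further: blocked labeling of the enzyme by serine hydrolase FP-Rh probe lowers polarization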
Each line names hits and unclear results; the compound was inactive in the other large screens (follow-up assays come after a bar, where shown).

CCN(Cc1cccs1)C(=O)CN1C(=O)NC(c2ccccc2)(c2ccccc2)C1=O	none (no result: Fam108B counter, GSTO1 counter)
CS(=O)(=O)N1CCC(NC(=O)Nc2ccc(OC(F)(F)F)cc2)CC1	none (no result: Fam108B counter, GSTO1 counter)
Cn1c(/C=C/c2ccc(Cl)cc2)c([N+](=O)[O-])c(=O)n(C)c1=O	none
O=C1C(Cl)=C(N2CCC(C(=O)O)CC2)C(=O)c2ccccc21	LYPLA2 inh 40, Fam108B counter 29, GSTO1 counter 80 | Fam108b inh conf 52 | Fam108b inh 60 | GSTO1 confirm 79 | LYPLA2 confirm 37
Nc1c(N2CCCC2)cc(Cl)c2nonc12	PME-1 inh 31, LYPLA2 inh 72, Fam108B counter 54, LYPLA1 counter 72, GSTO1 counter 95 | Fam108b inh conf 42 | Fam108b inh inactive | GSTO1 confirm 49 | LYPLA1 confirm inactive | LYPLA2 confirm inactive
O=C1CC(NNc2nc3ccccc3s2)C(=O)N1c1ccccc1 (stereo not given)	none
Cc1ccccc1OCCn1cc(C(=S)N2CCCC2)c2ccccc21	none
CCCCn1c(NC(=O)c2ccccc2Cl)c(C#N)c2nc3ccccc3nc21	PME-1 inh 27, LYPLA2 inh 58, Fam108B counter 38, LYPLA1 counter 45, GSTO1 counter 94 | Fam108b inh conf 54 | Fam108b inh inactive | GSTO1 confirm 64 | LYPLA1 confirm 62 | LYPLA2 confirm inactive
COc1ccc(Cl)cc1S(=O)(=O)NC(C)C(=O)NCCCn1ccnc1 (stereo not given)	none
O=C(COC(=O)c1ccc([N+](=O)[O-])o1)NCc1ccc2c(c1)OCO2	none (no result: PME-1 inh, LYPLA2 inh, Fam108B counter, LYPLA1 counter, GSTO1 counter)
Cc1ccc(NS(=O)(=O)c2cc(NC(=O)C(C)Oc3ccccc3)ccc2C)c(C)c1 (stereo not given)	none
CCO[C@@H]1OC(C(=O)N2CCOCC2)=C[C@H](c2cn(C(C)=O)c3ccccc23)[C@H]1CCCO	none
Nc1ccc(N2CCCCC2)c2nonc12	PME-1 inh 34, LYPLA2 inh 90, Fam108B counter 67, LYPLA1 counter 79, GSTO1 counter 92 | Fam108b inh conf inactive | GSTO1 confirm 62 | LYPLA1 confirm inactive | LYPLA2 confirm inactive
Oc1ccccc1-c1nc2c3ccccc3c3ccccc3c2[nH]1	PME-1 inh 38, LYPLA2 inh 36, Fam108B counter 44 | Fam108b inh conf 53 | Fam108b inh 90 | LYPLA2 confirm inactive
COC(=O)c1cc(NCc2c(F)cccc2Cl)ccc1N1CCOCC1	none
O=S(=O)(c1cccs1)N1CN(Cc2ccco2)c2nc3ccccc3nc21	PME-1 inh 34, LYPLA2 inh 38, Fam108B counter 28, LYPLA1 counter 30, GSTO1 counter 37 | Fam108b inh conf inactive | LYPLA1 confirm inactive | LYPLA2 confirm inactive
COc1cccc(OCc2cc(/C=N/Nc3ccc(C(=O)O)cc3)ccc2OC)c1	none
O=[N+]([O-])c1cccc(-c2csc(NN=Cc3cccc(O)c3)n2)c1	none (no result: PME-1 inh, LYPLA2 inh, Fam108B counter, LYPLA1 counter, PREPL inhibitor, GSTO1 counter) | Fam108b inh inactive
O=c1[nH]c2ccccc2c(O)c1SCCO	none
Fc1ccc(NC(=S)Nc2cccnc2)c(F)c1F	none
COc1ccc(N2CCN(C(=O)COC(=O)c3ccc(Cl)nc3)CC2)cc1	none (no result: Fam108B counter, GSTO1 counter)
COC1=CC(=O)C(O)=C(CCCCCCC/C=C/CCCCCCCC2=C(O)C(=O)C=C(OC)C2=O)C1=O	LYPLA2 inh 51, Fam108B counter 47, LYPLA1 counter 56, GSTO1 counter 91 | Fam108b inh conf 52 | GSTO1 confirm 90 | LYPLA1 confirm 72 | LYPLA2 confirm 36
CNC(=S)N1N=C(c2ccc(C)cc2)CC1c1ccc(OC)cc1 (stereo not given)	none
O=C(Nc1cc(Sc2ccccn2)cc([N+](=O)[O-])c1)c1ccc([N+](=O)[O-])cc1	LYPLA2 inh 57, Fam108B counter 19 | Fam108b inh conf inactive | LYPLA2 confirm inactive
Cc1nc2ccccc2n2c(O)c(CC(=O)O)cc12	LYPLA2 inh 27, Fam108B counter 18 | Fam108b inh conf inactive | LYPLA2 confirm inactive
CCCC(=O)NC(c1cccs1)c1cc([N+](=O)[O-])c2cccnc2c1O (stereo not given)	none
O=C1C=C(N2CCOCC2)c2ccccc2C1=O	PME-1 inh 28, LYPLA2 inh 68, Fam108B counter 58, LYPLA1 counter 43, GSTO1 counter 90 | Fam108b inh conf 66 | Fam108b inh inactive | GSTO1 confirm 99 | LYPLA1 confirm 50 | LYPLA2 confirm 79
Cc1c(CCOC(=O)c2ccc(Cl)cc2Cl)sc[n+]1CC(=O)c1ccc(Br)cc1	none (no result: PME-1 inh, LYPLA2 inh, Fam108B counter, LYPLA1 counter, GSTO1 counter)
N=C1CCC(=N)c2c1c(O)c1ccccc1c2O	PME-1 inh 64, LYPLA2 inh 42, Fam108B counter 39, LYPLA1 counter 31, GSTO1 counter 77 | Fam108b inh conf inactive | GSTO1 confirm 77 | LYPLA1 confirm inactive | LYPLA2 confirm inactive
CCCCCCCCOc1ccc(C2OC34CCCCC3C(C#N)(C#N)C2(C#N)C(=N)O4)cc1 (stereo not given)	LYPLA2 inh 26, Fam108B counter 19, LYPLA1 counter 17 | Fam108b inh conf inactive | LYPLA1 confirm 14 | LYPLA2 confirm inactive
COc1cc([C@H]2c3[nH]c4ccccc4c3C[C@H]3C(=O)N4[C@@H](c5cc(OC)c(OC)c(OC)c5)c5[nH]c6ccccc6c5C[C@H]4C(=O)N23)cc(OC)c1OC	none
NC(=O)C1CCN(C2=C(Cl)C(=O)c3ccccc3C2=O)CC1	LYPLA2 inh 42, Fam108B counter 51, GSTO1 counter 87 | Fam108b inh conf 59 | Fam108b inh inactive | GSTO1 confirm 80 | LYPLA2 confirm 36
COc1cccc2c1C(=O)c1c(O)c3c(c(O)c1C2=O)C[C@@](O)(C(=O)CO)C[C@@H]3O[C@H]1C[C@H](N)[C@H](O)[C@H](C)O1	PME-1 inh 48, LYPLA2 inh 43, Fam108B counter 32, LYPLA1 counter 59, GSTO1 counter 45 | Fam108b inh conf 34 | Fam108b inh 65 | GSTO1 confirm inactive | LYPLA1 confirm 52 | LYPLA2 confirm 27
COc1cc(Br)c(C(=O)c2nccc3cc(OC)c(OC)cc23)cc1OC	LYPLA2 inh 57, Fam108B counter 63, LYPLA1 counter 44, GSTO1 counter 94 | Fam108b inh conf 62 | Fam108b inh inactive | GSTO1 confirm 90 | LYPLA1 confirm 16 | LYPLA2 confirm 85
CCn1c(CSc2nnc(-c3ccncc3)n2C)nc2cc(C(=O)O)ccc21	PME-1 inh 40, LYPLA2 inh 41, Fam108B counter 29, LYPLA1 counter 37 | Fam108b inh conf 37 | Fam108b inh inactive | LYPLA1 confirm 41 | LYPLA2 confirm 36
